About 13,000 (27%) of roughly 48,000 compounds showed an effect of 50% or more. Some of the results follow.
test system: Wolbachia pipientis; assay: Anti-Wolbachia Cell-Based Screen; format: functional; design: scale not given: in the data most compounds retested in dose-response had high values; details: 5 µM

Row | SMILES | Percent Effect [%]
1 | Cc1ccc(CN2C[C@H]3OC(=O)N(Cc4ccccn4)[C@H]3C2)o1 | 4.449
2 | Cc1ccc2c(n1)N(C)CCN(Cc1ccco1)C2.O=C(O)C(F)(F)F.O=C(O)C(F)(F)F | -3.328
3 | CN(C)CCN1CCO[C@H]2CN(Cc3ccccn3)C[C@H]21.O=C(O)C(F)(F)F.O=C(O)C(F)(F)F.O=C(O)C(F)(F)F.O=C(O)C(F)(F)F | 10.34
4 | CC(C)NC(=O)[C@H]1C[C@@H]2[C@@H](C1)OCCN2Cc1ccccn1.O=C(O)C(F)(F)F.O=C(O)C(F)(F)F | 2.364
5 | COCCN1C[C@@H]2OCCN(c3ccnc(N(C)C)n3)[C@@H]2C1 | 104.4
6 | Cc1cc(C)n2nc(C(=O)N[C@H]3C[C@H]4CN(C)CCN4C3)cc2n1 | -14.62
7 | Fc1cnc(N2CC3(CCN(CC4CC4)C3)C2)nc1.O=C(O)C(F)(F)F | 6.625
8 | Cc1ccccc1CC(=O)N1C[C@@H](O)[C@H](N2CCOCC2)C1 | 153.4
9 | CN1CCN(C[C@H]2CN3CC[C@H]2C[C@@H]3CNC(=O)c2ccco2)CC1 | -8.219
10 | Cc1ccc(N2C[C@@H]3CCCO[C@@H]3[C@H](N3CCCC3)C2)nn1.O=C(O)C(F)(F)F.O=C(O)C(F)(F)F | -4.873
11 | Cc1noc(C)c1CN1CCCC2(C1)CN(c1nncs1)CCO2 (centres undefined) | -8.738
12 | Cc1cc(C)nc(Nc2ccc(C3CCCCN3)cn2)n1 (centres undefined) | 126
13 | Cc1cc(CN2C[C@@H]3COC[C@]3(COCC(=O)N(C)C)C2)no1 | 104.2
14 | O=C1Nc2ccccc2CC12CCCN2Cc1ccccn1 (centres undefined) | 100.2
15 | Cc1ccc(CN2CCO[C@@H]3[C@@H](OCc4cccnc4)CC[C@@H]32)o1 | 103.6
16 | CN1CCN(c2ccc(CO)cc2F)CC1 | 13.78
17 | COc1cccc2c(=O)n(C3CCNCC3)cnc12 | 0.1861
18 | Cc1nc(C(C)C)sc1C(=O)N1CCN(C2CN3CCC2CC3)CC1 (centres undefined) | 76.14
19 | Fc1cccnc1O[C@@H]1CC[C@H]2[C@H]1OCCN2Cc1nccs1.O=C(O)C(F)(F)F.O=C(O)C(F)(F)F | 0.8031
20 | Cn1ccnc1CN1C[C@@H]2OCCN(c3ncccn3)[C@@H]2C1 | 7.273
21 | O=C(c1cccnc1)N1CCO[C@@H]2CNC[C@@H]21 | 100.8
22 | c1cc(CN2CCO[C@@H]3CNC[C@@H]32)co1 | -20.72
23 | Cc1ncc(CN2CCN(C(=O)N(C)C)[C@@H]3CS(=O)(=O)C[C@@H]32)cn1 | 93.36
24 | Cc1n[nH]c2c1C(c1ccsc1)SCC(=O)N2 (centres undefined) | 0.06284
25 | Cc1nc(COC[C@H]2CC[C@H]3NCC[C@H]3O2)cs1.Cl.Cl | -19.37
26 | CC(=O)N1CCCC2(CN(Cc3ccncc3)CCO2)C1 (centres undefined) | -7.212
27 | COc1ncccc1CN1CC[C@H]2O[C@H](c3nnc(C)o3)CC[C@H]21 | -0.9405

Row | SMILES | Percent Effect [%]
28 | Cc1noc(C)c1CN1C[C@@H]2OCCN(Cc3cnn(C)c3)[C@@H]2C1 | -6.904
29 | Cl.O=C(NCC1CCCCC1)N1C[C@@H]2C[C@H]1CN2 | -10.23
30 | NC(=O)c1cnn2c1NCC(CNCC1(c3ccccc3)CCC1)C2 (centres undefined) | 92.2
31 | O=C(O)C(F)(F)F.c1cnc(N2CCOCC3(CN(Cc4ccsc4)CCO3)C2)nc1 (centres undefined) | -6.179
32 | O=C(c1cn(Cc2ccccc2)c2ncccc12)N1CCOCC1 | 115.6
33 | CC(=O)N1C[C@H]2CNC[C@@]2(C(=O)NCCCOc2cccnc2)C1 | -25.71
34 | Cc1csc(CN2C[C@@H]3CN(C)CCO[C@@H]3C2)n1 | 8.009
35 | O=C(O)C(F)(F)F.O=C(O)C(F)(F)F.c1ccc(CO[C@@H]2CN(Cc3nccs3)[C@@H]3COC[C@@H]32)nc1 | 102.5
36 | Cc1nnc([C@@H]2C[C@H]3CN(C4CCC4)C[C@H]3O2)[nH]1.O=C(O)C(F)(F)F | 6.797
37 | O=C(COc1ccccc1)N1C[C@@H](O)[C@H](N2CCCC2)C1.O=CO | 3.295
38 | CS(=O)(=O)N1CCN(CC2CC2)c2ncccc2C1 | 6.456
39 | CC(C)=CCN1C[C@H]2CC[C@@H]1CN(Cc1cc(=O)[nH]c(=O)[nH]1)C2 | 7.172
40 | CS(=O)(=O)Cc1nc(CN2CC=C(c3ccccc3)CC2)cs1 | 9.315
41 | O=C(O)C(F)(F)F.O=C(O)C(F)(F)F.c1cncc(COCC2CC[C@H]3[C@H]2OCCN3Cc2ccoc2)c1 (some centres undefined) | 109.4
42 | CCN(CC)C(=O)C1CCC2(CCNCC2)O1.Cl (centres undefined) | -5.53
43 | Cc1c(CN2CCCC(C(=O)c3ccc(C(C)(C)C)cc3)C2)cnn1C (centres undefined) | 35.11
44 | Cc1noc(C)c1CN1C[C@H](OCC2CC2)[C@H]2COC[C@H]21.O=C(O)C(F)(F)F | -11.17
45 | Cc1noc(C)c1CN1C[C@H](OCC(=O)N(C)C)[C@H]2OCCC[C@H]21.O=C(O)C(F)(F)F | -4.98
46 | Cc1ccccc1CC(=O)N1C[C@H]2CC[C@@H]1CN(Cc1cccnc1)C2 | 5.499
47 | Cn1cnc(S(=O)(=O)N2C[C@H]3CN(Cc4ccccn4)C[C@H]3C2)c1.O=C(O)C(F)(F)F.O=C(O)C(F)(F)F | 1.449
48 | CCCN1C[C@H]2CC[C@@H]1CN(C(=O)Cn1c(C)cc(C)nc1=O)C2 | -4.771
49 | Cn1cc(CN2C[C@@H]3[C@@H](C2)OCC(=O)N3Cc2ccncc2)cn1 | -7.726
50 | O=C1CCCN1CCN1CC=C(c2cnn(C3CCS(=O)(=O)C3)c2)CC1 (centres undefined) | -11.25
51 | O=C(Cc1cccs1)N1C[C@@H]2OCCN(CC3CCCC3)[C@@H]2C1.O=C(O)C(F)(F)F | -11.83
52 | CCNC(=O)c1cn(C(C)(C)C)c2ncccc12 | 133.4
53 | CNC(=O)[C@H]1C[C@@H]2CN(Cc3cccnc3OC)C[C@@H]2N1C(C)C.O=C(O)C(F)(F)F.O=C(O)C(F)(F)F.O=C(O)C(F)(F)F | 5.567
54 | Cn1cc(CN2CC[C@H]3[C@H]2CC(=O)N3Cc2ccncc2)cn1 | 97.58
